{"source": "the antibiotic and cytotoxicity screens of Wong et al. (2023)", "note": "About 500 (1.3%) of roughly 39,000 compounds were called active. Many of the other results were omitted from the sample, so actives are more common in it than they were."}
{"test_system": "S. aureus RN4220", "assay": "growth inhibition call (relative growth <= 0.2)", "conditions": "50 µM"}
{"compound": "C[C@H](CO)N1C[C@H](C)[C@@H](CN(C)Cc2ccc(Cl)c(Cl)c2)Oc2ccc(NC(=O)C3CCCCC3)cc2CC1=O", "growth inhibition call": "inactive"}
{"compound": "COCC#Cc1ccc([C@H]2[C@H](CO)N3C(=O)CN(C(=O)C4CCOCC4)C[C@@H]23)cc1", "growth inhibition call": "inactive"}
{"compound": "C[C@H](CO)N1C[C@H](C)[C@@H](CN(C)S(=O)(=O)c2cn(C)cn2)OCCCC[C@H](C)Oc2ccc(NS(=O)(=O)c3cn(C)cn3)cc2C1=O", "growth inhibition call": "inactive"}
{"compound": "C[C@@H]1CN([C@@H](C)CO)C(=O)c2cc(NC(=O)C3CCCCC3)ccc2O[C@@H](C)CCCCO[C@H]1CN(C)C(=O)c1ccccc1", "growth inhibition call": "inactive"}
{"compound": "C[C@H]1CN([C@@H](C)CO)C(=O)c2cccc(NC(=O)Nc3ccccc3)c2O[C@@H]1CN(C)C(=O)Nc1ccc(C(F)(F)F)cc1", "growth inhibition call": "inactive"}
{"compound": "O=C(CCCCCCC(=O)Nc1ccccc1)NO", "growth inhibition call": "inactive"}
{"compound": "O=C(C[C@@H]1CC[C@@H]2[C@H](COC[C@@H](O)CN2C(=O)Nc2cccc(Cl)c2)O1)NCCCN1CCOCC1", "growth inhibition call": "active"}
{"compound": "CC(C)NC(=O)N(C)C[C@@H]1Oc2ccc(NC(=O)CCN3CCOCC3)cc2C(=O)N([C@H](C)CO)C[C@@H]1C", "growth inhibition call": "inactive"}
{"compound": "CC(C)C[C@@H](N)C(=O)N[C@H]1C(=O)N[C@@H](CC(N)=O)C(=O)N[C@H]2C(=O)N[C@H]3C(=O)N[C@H](C(=O)N[C@H](C(=O)O)c4cc(O)cc(O)c4-c4cc3ccc4O)[C@H](O)c3ccc(c(Cl)c3)Oc3cc2cc(c3O[C@@H]2O[C@H](CO)[C@@H](O)[C@H](O)[C@H]2O[C@H]2C[C@](C)(N)[C@H](O)[C@H](C)O2)Oc2ccc(cc2Cl)[C@H]1O", "growth inhibition call": "active"}
{"compound": "NNC(=O)c1nc(-c2ccccc2)no1", "growth inhibition call": "inactive"}
{"compound": "O=C1O[C@H](c2ccccc2)[C@H](c2ccccc2)N2[C@H]1[C@@H](C(=O)N1CCN(c3ncccn3)CC1)[C@]1(C(=O)Nc3ccc(C#CC4=CCCCC4)cc31)[C@H]2c1ccc(O)cc1", "growth inhibition call": "inactive"}
{"compound": "C[C@H]1CN([C@@H](C)CO)C(=O)c2cccc(NC(=O)Nc3ccc(C(F)(F)F)cc3)c2O[C@H]1CN(C)C(=O)NC1CCCCC1", "growth inhibition call": "active"}
{"compound": "CC1(C)SC2C(NC(=O)C(C(=O)[O-])c3ccsc3)C(=O)N2C1C(=O)[O-].[Na+].[Na+]", "note": "(stereo unspecified)", "growth inhibition call": "inactive"}
{"compound": "CO[C@@H]1CN(C)C(=O)c2ccc(NC(=O)C3CC3)cc2OC[C@H](C)N(C(=O)Cc2ccccn2)C[C@H]1C", "growth inhibition call": "inactive"}
{"compound": "CN1CCN(C(=O)C[C@H]2C[C@H]3c4cc(NC(=O)c5ccc6c(c5)OCO6)ccc4O[C@H]3[C@H](CO)O2)CC1", "growth inhibition call": "inactive"}
{"compound": "CN1C(=O)c2cc(NC(=O)Nc3ccccc3F)ccc2OC[C@@H]2O[C@@H](CC(=O)NCc3ccc(-c4ccccc4)cc3)CC[C@H]21", "growth inhibition call": "inactive"}
{"compound": "C[C@@H]1CCCCO[C@@H](CN(C)C(=O)Nc2ccc(F)cc2)[C@H](C)CN([C@@H](C)CO)C(=O)c2cc(NC(=O)CCC(F)(F)F)ccc2O1", "growth inhibition call": "inactive"}
{"compound": "C[C@@H]1CCCCO[C@H](CN(C)S(=O)(=O)c2ccc(Cl)cc2)[C@@H](C)CN([C@H](C)CO)C(=O)c2cc(NS(=O)(=O)c3ccc(F)cc3)ccc2O1", "growth inhibition call": "inactive"}
{"compound": "CC(=O)N(C)C[C@H]1Oc2ncc(C#C[C@@H](C)O)cc2C(=O)N([C@@H](C)CO)C[C@@H]1C", "growth inhibition call": "inactive"}
{"compound": "O=C(C[C@H]1CC[C@@H]2[C@H](COC[C@@H](O)CN2C(=O)Nc2cccc(Cl)c2)O1)NCc1ccccc1F", "growth inhibition call": "active"}
{"compound": "C[C@@H]1CN([C@@H](C)CO)C(=O)c2cccc(NC(=O)c3cnccn3)c2O[C@H]1CN(C)S(C)(=O)=O", "growth inhibition call": "inactive"}
{"compound": "CO[C@@H]1CN(C)C(=O)c2cc(NC(=O)C3CCCC3)ccc2OC[C@@H](C)N(C(=O)Nc2ccc(C(F)(F)F)cc2)C[C@H]1C", "growth inhibition call": "inactive"}
{"compound": "C[C@@H]1CN([C@@H](C)CO)C(=O)c2cc(NS(=O)(=O)c3cn(C)cn3)ccc2O[C@@H](C)CCCCO[C@@H]1CN(C)C(=O)Nc1ccc(C(F)(F)F)cc1", "growth inhibition call": "active"}
{"compound": "C[C@@H]1CCCCO[C@H](CN(C)S(=O)(=O)c2cn(C)cn2)[C@H](C)CN([C@H](C)CO)C(=O)c2cc(N(C)C)ccc2O1", "growth inhibition call": "inactive"}
{"compound": "C[C@@H]1CN([C@@H](C)CO)C(=O)c2cc(NS(=O)(=O)c3cccs3)ccc2O[C@H]1CN(C)CC1CC1", "growth inhibition call": "inactive"}
{"compound": "CN(C)[C@@H]1C(=O)C(C(=O)NCN2CCCC2)=C(O)[C@@]2(O)C(O)=C3C(=O)c4c(O)cccc4[C@@](C)(O)[C@H]3C[C@@H]12", "growth inhibition call": "active"}
{"compound": "COC(=O)OCOc1c2n(ccc1=O)N([C@@H]1c3ccccc3SCc3c1ccc(F)c3F)[C@@H]1COCCN1C2=O", "growth inhibition call": "inactive"}
{"compound": "Cc1noc(C)c1NC(=O)Nc1ccc2c(c1)C(=O)N([C@@H](C)CO)C[C@H](C)[C@H](CN(C)C(=O)Nc1ccc(C(F)(F)F)cc1)O2", "growth inhibition call": "active"}
{"compound": "C[C@@H]1CCCCO[C@H](CN(C)S(=O)(=O)c2cccs2)[C@@H](C)CN([C@@H](C)CO)C(=O)c2cc(NC(=O)CCC(F)(F)F)ccc2O1", "growth inhibition call": "inactive"}
{"compound": "CS(=O)(=O)NCc1cnc2n1CCN(C(=O)[C@H]1CCOC1)CC2", "growth inhibition call": "inactive"}
{"compound": "CC(C)NC(=N)NC(=N)Nc1ccc(Cl)cc1.Cl", "growth inhibition call": "inactive"}
{"compound": "CN(C)C1CCN(C(=O)c2cnc(-c3noc4cc(-c5cccc(C(F)(F)F)c5)ccc34)s2)CC1", "growth inhibition call": "inactive"}
{"compound": "COc1ccc(CN(C)C[C@H]2Oc3c(NS(=O)(=O)c4cn(C)cn4)cccc3C(=O)N([C@@H](C)CO)C[C@@H]2C)cc1", "growth inhibition call": "inactive"}
{"compound": "CN1C(=O)[C@H]2[C@H](C1=O)[C@H]1C=C(c3ccc(CO)cc3)[C@@H]2[C@H](c2cccs2)N1Cc1cccc(OC(F)(F)F)c1", "growth inhibition call": "active"}
{"compound": "O=C(O)CN(CCc1ccccc1)CC(=O)O", "growth inhibition call": "inactive"}
{"compound": "CC(C)NC(=O)N(C)C[C@@H]1Oc2c(NS(=O)(=O)c3ccccc3)cccc2C(=O)N([C@@H](C)CO)C[C@H]1C", "growth inhibition call": "inactive"}
{"compound": "Cc1ccc(S(=O)(=O)N(C)C[C@@H]2OCCCC[C@H](C)Oc3ccc(NC(=O)c4ccccc4)cc3C(=O)N([C@@H](C)CO)C[C@H]2C)cc1", "growth inhibition call": "inactive"}
{"compound": "N#CCN1CCSCC1", "growth inhibition call": "inactive"}
{"compound": "C[C@@H]1CCCCO[C@@H](CN(C)S(=O)(=O)c2ccc(F)cc2)[C@H](C)CN([C@@H](C)CO)C(=O)c2cc(NC(=O)CCC(F)(F)F)ccc2O1", "growth inhibition call": "inactive"}
{"compound": "CN(C)CCC=C1c2ccccc2COc2ccc(CC(=O)O)cc21.Cl", "growth inhibition call": "active"}
{"compound": "C[C@@H]1CN([C@@H](C)CO)C(=O)c2cccc(NC(=O)C3CCCCC3)c2O[C@@H]1CN(C)C(=O)Nc1ccc(C(F)(F)F)cc1", "growth inhibition call": "active"}
{"compound": "CN[C@H]1CC[C@@H](c2ccc(Cl)c(Cl)c2)c2ccccc21", "growth inhibition call": "inactive"}
{"compound": "O=P(O)(O)C(Sc1ccc(Cl)cc1)P(=O)(O)O", "growth inhibition call": "inactive"}
{"compound": "CCCC[P+](CCCC)(CCCC)Cc1ccc(NC(=O)[C@@H](Cc2ccc3ccccc3c2)N=C(NC2CCCCC2)NC2CCCCC2)cc1", "growth inhibition call": "active"}
{"compound": "CC(C)(Sc1cc(C(C)(C)C)c(O)c(C(C)(C)C)c1)Sc1cc(C(C)(C)C)c(OC(=O)CCC(=O)O)c(C(C)(C)C)c1", "growth inhibition call": "inactive"}
{"compound": "CCCN(C)C[C@@H]1OCCCC[C@@H](C)Oc2ccc(NC(=O)Nc3ccc(C(F)(F)F)cc3)cc2C(=O)N([C@H](C)CO)C[C@@H]1C", "growth inhibition call": "inactive"}
{"compound": "Cn1cnc(S(=O)(=O)N2C[C@H](O)COC[C@@H]3O[C@@H](CC(=O)NC4CCCC4)CC[C@H]32)c1", "growth inhibition call": "inactive"}
{"compound": "COC(=O)[C@@H]1N2C(=O)[C@@H](N3C[C@](C)(OC)O[C@@H](Cc4ccccc4)[C@H]3/C=C/C3CC3)[C@H]2SC1(C)C", "growth inhibition call": "inactive"}
{"compound": "COc1ccc(S(=O)(=O)N(C)C[C@@H]2Oc3c(NC(=O)C4CCOCC4)cccc3C(=O)N([C@H](C)CO)C[C@H]2C)cc1", "growth inhibition call": "inactive"}
{"compound": "CC(C)NC(=O)Nc1ccc2c(c1)CC(=O)N([C@H](C)CO)C[C@@H](C)[C@@H](CN(C)Cc1ccc(Oc3ccccc3)cc1)O2", "growth inhibition call": "inactive"}
{"compound": "Cc1noc(C)c1NC(=O)Nc1ccc2c(c1)C(=O)N([C@@H](C)CO)C[C@@H](C)[C@H](CN(C)Cc1ccc(C(F)(F)F)cc1)OCCCC[C@H](C)O2", "growth inhibition call": "inactive"}
{"compound": "O=c1cc(-c2ccccc2O)oc2cc(O)ccc12", "growth inhibition call": "inactive"}
{"compound": "C[C@@H]1CN([C@@H](C)CO)C(=O)c2cccc(NC(=O)C3CCCCC3)c2O[C@H]1CN(C)C(=O)Nc1ccc(C(F)(F)F)cc1", "growth inhibition call": "inactive"}
{"compound": "Cc1cccnc1[C@@H](NC(=O)C1CCN(Cc2ccc(Cl)c(Cl)c2)CC1)c1ccc(Cl)cc1", "growth inhibition call": "inactive"}
{"compound": "COc1cccc(CNC(=O)C[C@@H]2C=C[C@@H](NC(=O)C3CCOCC3)[C@H](CO)O2)c1", "growth inhibition call": "inactive"}
{"compound": "CCN(CC)C(=O)c1cccnc1", "growth inhibition call": "inactive"}
